From PubChem
Shown are actives, neighbours in structure and some others; about 3.4% of the full set was active somewhere.
pPAFAH FP inh = pPAFAH (human) enzyme inhibition | recombinant pPAFAH, FP-rhodamine probe fluorescence polarization | 1.5% of 330,000 active | AID 463082 | inhibition, % at 3.39 µM;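 active means inhibition above the mean inhibition across the screen plus 3 SD, cut at about 25% in these data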;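 further: inhibitors block binding of the rhodamine activity-based probe so polarization drops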
PAFAH2 inh = inhibitors of human PAFAH2; recombinant PAFAH2, FP-rhodamine activity probe, fluorescence polarization; inhibition, % at 3.39 µM; 0.99% of 340,000 active; AID 492956;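 active means inhibition above the mean over all tested compounds plus 3 SD, cut at about 30% in these data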;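 further: inhibitors block probe labeling of enzyme so polarization drops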
PP5 primary = PP5 (human) phosphatase inhibition; 0.18% of 320,000 active; inhibition, % at 6.7 µM; purified PP5c, OMFP substrate fluorescence; AID 1987;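 active means inhibition above the campaign's mean inhibition across all tested compounds plus 3 SD, cut at about 9.5% in these data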
PP1 counter = counter-screen for PP5 inhibitors: inhibitors of human PP1-alpha. 0.9% of 320,000 active. P62136. inhibition, % at 6.7 µM. AID 2235. purified PP1alpha, OMFP fluorescence;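 active means inhibition above the mean inhibition of all tested compounds plus 3 SD, computed separately for each screening campaign, cut at about 15% in these data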
PAFAH1B2 FP inh = PAFAH1B2 (human) inhibition | inhibition, % at 3.39 µM | 1.2% of 340,000 active | P68402 | recombinant PAFAH1B2, FP-rhodamine activity probe, fluorescence polarization;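 active means inhibition above the mean of all tested compounds plus 3 SD, cut at about 24% in these data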
Target sequence (P68402 whole entry, looked up): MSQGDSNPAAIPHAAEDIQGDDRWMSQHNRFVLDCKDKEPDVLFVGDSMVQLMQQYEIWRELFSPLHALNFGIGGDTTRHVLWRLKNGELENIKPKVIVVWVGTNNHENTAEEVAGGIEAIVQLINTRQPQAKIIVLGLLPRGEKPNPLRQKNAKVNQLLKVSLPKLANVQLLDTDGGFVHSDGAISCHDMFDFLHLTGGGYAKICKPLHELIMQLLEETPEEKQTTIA
PAFAH1B3 FP inh = blocks human PAF acetylhydrolase 1B catalytic subunit 3; Q15102; recombinant PAFAH1B3, FP-rhodamine probe, fluorescence polarization; inhibition, % at 3.39 µM; 0.28% of 340,000 active; AID 492972;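 active means inhibition above the screen-wide average of all tested compounds plus 3 SD, cut at about 25% in these data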
Target sequence (Q15102 whole entry, looked up): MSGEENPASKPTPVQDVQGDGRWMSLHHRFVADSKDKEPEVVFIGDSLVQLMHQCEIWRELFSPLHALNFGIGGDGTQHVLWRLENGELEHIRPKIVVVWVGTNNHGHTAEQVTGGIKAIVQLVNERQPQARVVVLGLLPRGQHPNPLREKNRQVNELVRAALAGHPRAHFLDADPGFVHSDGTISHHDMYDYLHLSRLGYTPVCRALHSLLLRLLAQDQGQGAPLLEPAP
PAFAH1B3 conf FP = PAFAH1B3 (human) inhibition, confirmed; shares compounds with PAFAH1B3 FP inh; recombinant PAFAH1B3, FP-Rh activity-based probe, fluorescence polarization; inhibition, % at 3.39 µM; 30% of 390 active;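 active means average inhibition over triplicate runs above the hit cutoff set in the earlier primary screen, cut at about 25% in these data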
Large screens that a line does not name were inactive (follow-up assays come after a bar, where shown); ! = not active in a repeat.

Cc1ccc(NC(=S)NCC(C)C)cc1	none
COc1ccc(S(=O)(=O)Nc2ccccc2)cc1	none
Cc1cc(NC(=O)CCC(=O)N(CC(=O)NC2CCCC2)Cc2ccccc2Cl)no1	none
O=c1cc(-c2ccc(O)c(O)c2)oc2c(C3O[C@H](CO)[C@@H](O)[C@H](O)[C@H]3O)c(O)cc(O)c12 (stereo partly drawn)	PAFAH1B3 FP inh 30 | PAFAH1B3 conf FP inactive
O=C1C=C(Nc2ccc(F)cc2)c2ccccc2C1=O	PAFAH1B3 FP inh 34 | PAFAH1B3 conf FP inactive
Fc1ccc2nc(Nc3nc4cc5c(cc4s3)OCO5)sc2c1	PAFAH1B3 FP inh 43 | PAFAH1B3 conf FP 44
O=C(O)c1ccccc1Nc1ccc([N+](=O)[O-])cc1C(=O)O	PAFAH1B3 FP inh 43 | PAFAH1B3 conf FP inactive
O=c1cc(CCl)nc2sc3ccccc3n12	PAFAH1B3 FP inh 60 | PAFAH1B3 conf FP 73
COc1ccc2cc(C(=O)N/N=C/c3sc4ccccc4c3O)ccc2c1	PAFAH1B3 FP inh 30 | PAFAH1B3 conf FP inactive
O=C(O)[C@@H]1[C@H]2C[C@H]3c4[nH]c5ccccc5c4CCN3C[C@@H]2CC[C@@H]1O	PAFAH1B3 FP inh 28 | PAFAH1B3 conf FP inactive
C=CCNC(=O)C1=NN(c2c(F)c(F)cc(F)c2F)C(=O)CC1	none
COc1ccccc1CNS(=O)(=O)c1c(C)[nH]c(=O)[nH]c1=O	none
C[n+]1c2cc(N)ccc2cc2ccc(N)cc21	PAFAH1B3 FP inh 33 (no result: pPAFAH FP inh, PP5 primary, PP1 counter) | PAFAH1B3 conf FP 28!
CC(=O)c1ccc(NC(=O)CNC2CCCCC2)cc1	PAFAH1B3 FP inh 30 | PAFAH1B3 conf FP inactive
COc1ccccc1/C=C/C(=O)OCC(=O)NCCC1=CCCCC1	none
O=C(NCCCN1CCN(Cc2ccccc2)CC1)C1CCN(c2nnc(-n3cccc3)s2)CC1	none
O=C(O)c1cccc(Nc2nc3ccccc3nc2NS(=O)(=O)c2cccs2)c1	none
Cc1nnc(SCC(=O)Nc2sc3c(c2C#N)CCCC3)[nH]c1=O	none
Clc1cccc2sc(N3CCOCC3)nc12	PAFAH1B3 FP inh 30 | PAFAH1B3 conf FP inactive
Cc1ccc(N2NC(=O)/C(=C/c3ccc(-c4ccc(Cl)c(C(=O)O)c4)o3)C2=O)cc1C	none
Cc1ccc(CN2CCN(C3CCOCC3)CC2CCO)cc1 (stereo not drawn)	none
CC(C)CC(OC(=O)c1nsc(Cl)c1Cl)C(=O)NCc1cccs1 (stereo not drawn)	none
COc1cc(S(=O)(=O)NC2CC(C)(C)NC(C)(C)C2)c(OC)cc1Cl	none
On1nnc2c3ccccc3c3ccccc3c21	PAFAH1B3 FP inh 38 | PAFAH1B3 conf FP 42
CC1=CC(C)(C)NC(=S)N1c1cccc2cc(S(=O)(=O)O)ccc12	PAFAH1B3 FP inh 29 | PAFAH1B3 conf FP inactive
CCOc1ccc(NC2=CC(=O)C(=O)c3ccccc32)cc1	PAFAH1B3 FP inh 49 (no result: pPAFAH FP inh, PP5 primary, PP1 counter) | PAFAH1B3 conf FP 31
Cn1c(Cl)cnc1C(O)c1ccccc1 (stereo not drawn)	none
Cc1ccc(-n2nc3c(c2NC(=O)c2cccs2)CSC3)cc1	none
O=c1cc[nH]c2c1ccc1c(=O)cc[nH]c12	PAFAH1B3 FP inh 31 | PAFAH1B3 conf FP 80
CC1OC(Nc2cccc3ccccc23)C(O)C(O)C1O (stereo not drawn)	PAFAH1B3 FP inh 32 | PAFAH1B3 conf FP inactive
Cc1ccc(S(=O)(=O)Nc2ccc(S(=O)(=O)N3CCCC3)cc2)cc1	none
COCCNC(=O)C(OC(=O)c1nsc(Cl)c1Cl)C(C)C (stereo not drawn)	none
O=C(O)c1cc(-c2ccccc2)n(-c2ccccc2C(=O)O)n1	none
COC(=O)c1sc(S(=O)(=O)Nc2c(C)nn(C)c2C)c(C(=O)OC)c1C	none (no result: pPAFAH FP inh, PP5 primary, PP1 counter)
Cc1ccc(N2C(=O)C(F)(F)C2c2ccccc2)cc1 (stereo not drawn)	none
Cc1ccc(-c2cc(C(=O)Nc3cc(C)ccc3C)[nH]n2)c(O)c1	none
CC(=O)SCCC(=O)Nc1ccccc1	PAFAH1B3 FP inh 26 | PAFAH1B3 conf FP inactive
CN(C)CCCNc1cc(O)c2ncccc2c1	PAFAH1B3 FP inh 29 (no result: PP5 primary, PP1 counter) | PAFAH1B3 conf FP inactive
O=C1C=C(Nc2cccnc2)c2ccccc2C1=O	PAFAH1B3 FP inh 53 (no result: pPAFAH FP inh, PP5 primary, PP1 counter) | PAFAH1B3 conf FP 27
O=[N+]([O-])c1ccc(N/N=C/c2ccccc2O)cc1	PAFAH1B3 FP inh 26 | PAFAH1B3 conf FP inactive
Nc1nonc1-n1nnc(C(=O)N/N=C/c2cccc(F)c2)c1-c1ccccc1	none
